Test results published in ChEMBL document CHEMBL3988442, “University of Dundee, Small-Polar-MMV Screening Library” (2021).
About 1,200 (3.2%) of roughly 38,000 compounds showed an effect of 50% or more. The median lay at about -58%. This excerpt belongs to a sample that is enriched for strong results.

Each molecule was assayed on Plasmodium falciparum (assay: Calibr Malaria Delayed Death Assay SOP). Conditions: concentration 4.99e-06 (unit not given; other assays of the set use mol/L).
Format: functional, organism-based
Set-up: scale not given: in the data most compounds retested in dose-response had high values
`COc1cc(NC(=O)NCC2CCCO2)cc(OC)c1` (configuration not stated) was tested, and the “Percent Effect” value was -111.7%. In the case of `COc1cccn(CC(=O)N(C)Cc2ccoc2)c1=O`, the “Percent Effect” value is reported as -45.98%. For `Cc1nc(CNc2nc(-c3ccco3)nc3c2CCNCC3)n[nH]1`, the “Percent Effect” value was -85.54%. For `CO[C@@H]1CC[C@H]2[C@H]1OCCN2Cc1ccccn1.O=C(O)C(F)(F)F.O=C(O)C(F)(F)F`, the “Percent Effect” value was -69.16%. In the case of `CN(CCOCC(F)(F)F)CC1CCN(CCO)CC1`, the “Percent Effect” value is reported as 17.18%. For `CN1CCCC(N(C)S(=O)(=O)c2cccc3ncccc23)C1` (configuration not stated), the “Percent Effect” value was 28.23%. For `Cc1nc(CN2CCCC(NCc3ccc4c(c3)CCO4)C2)no1` (configuration not stated), the “Percent Effect” value was -110.8%. With `CN1CCC2(CC1)CN(C(=O)c1cccnc1)c1ccc(Cl)cc12` the “Percent Effect” value was 55.37%. `Cn1ccnc1NC[C@@H]1CCC[C@@H]2CN(Cc3nccs3)C[C@@H]21.O=C(O)C(F)(F)F` was tested, and the “Percent Effect” value was -64.87%. With `CC(C)(O)CSCCNCc1ccc(Cl)c2cccnc12` the “Percent Effect” value was 66.02%. `CCN(CC)S(=O)(=O)c1ccc2c(c1)N(Cc1ccncc1)C(=O)CS2` was tested, and the “Percent Effect” value was -124.7%. In the case of `CC(C)(C(=O)NCCC(=O)O)c1cccc(Br)c1`, the “Percent Effect” value is reported as -14.62%. With `Cl.N[C@@H](Cc1ccccc1)c1nnc(S(=O)(=O)Cc2ccc(Cl)cc2)o1` the “Percent Effect” value was -112.8%. For `Cl.O=C1CC2(CCCNC2)C(=O)N1Cc1ccccc1` (configuration not stated), the “Percent Effect” value was -18.54%. In the case of `CN(C)C(=O)N1C[C@@H]2CC[C@H](C1)N(C/C=C/c1ccc(F)cc1)C2`, the “Percent Effect” value is reported as 56.59%. With `COc1ccccc1C(C)NC(=O)NCCC(=O)NC1CCCCC1` (configuration not stated) the “Percent Effect” value was -102.7%. In the case of `COc1cc(-c2cc(NC3CCCC3)nc3[nH]ccc23)nc(N)n1`, the “Percent Effect” value is reported as 62.87%. With `COCc1nc(N2CC[C@H](N(C)C)C2)c2cnn(C)c2n1` the “Percent Effect” value was -79.09%. In the case of `CC1c2ncc(CNC(=O)C3CC3)n2CCN1Cc1ccccn1.O=C(O)C(F)(F)F.O=C(O)C(F)(F)F` (configuration not stated), the “Percent Effect” value is reported as -38.32%. In the case of `O=C(O)C(F)(F)F.c1ccc(NC[C@@H]2CCC[C@@H]3CN(Cc4cc[nH]n4)C[C@@H]32)nc1`, the “Percent Effect” value is reported as -36.14%. In the case of `CCC(c1ccncc1)N(C)S(C)(=O)=O` (configuration not stated), the “Percent Effect” value is reported as -63.43%. For `CCN(CC1CCCN(CCc2cccc(OC)c2)C1)C(=O)CN(C)C` (configuration not stated), the “Percent Effect” value was 83.05%. With `COc1cc(CN2CCCC2c2cccc(F)c2)cc(OC)c1OC` (configuration not stated) the “Percent Effect” value was 25.35%. `Cc1cc(N2CCC(NC(=O)CCc3ccco3)CC2)nc(C)n1` was tested, and the “Percent Effect” value was -35.38%. For `O=C(O)CCc1nc2nccc(-c3ccc(F)cc3)n2n1`, the “Percent Effect” value was -150.8%. With `Cc1nn(C)c2nc(NCCCN3CCCC(C(N)=O)C3)sc12` (configuration not stated) the “Percent Effect” value was -133.1%. `CCc1nccn1-c1cncc(C2CCCN2Cc2ccccn2)n1` (configuration not stated) was tested, and the “Percent Effect” value was -28.75%. In the case of `O=C(O)C(F)(F)F.O=C(O)C(F)(F)F.O=C(c1c[nH]cn1)N1CCC(F)(F)C2(CCN(c3ccccn3)C2)C1` (configuration not stated), the “Percent Effect” value is reported as -115.9%. For `Cc1cccc(CNC2CCCc3c2cnn3Cc2ccccc2)c1.Cl` (configuration not stated), the “Percent Effect” value was 64.5%. With `Br.Cc1cc(C)c(N(CC(O)CNCc2ccccc2)S(C)(=O)=O)c(C)c1` (configuration not stated) the “Percent Effect” value was 69.59%. In the case of `CCS(=O)(=O)N1CCc2ccc(NC(=O)Nc3cccc(C)c3)cc21`, the “Percent Effect” value is reported as -42.73%. For `Cc1noc(C)c1CN1C[C@@H]2CC(F)(F)C[C@@H]2C1.O=C(O)C(F)(F)F`, the “Percent Effect” value was -65.49%. For `CN1CCC(N(C)C[C@H]2CC[C@@H](Cc3cccc(O)c3)O2)CC1`, the “Percent Effect” value was 56.23%. In the case of `Cc1ccc(S(=O)(=O)NCC2CNCCOC2)cc1Cl` (configuration not stated), the “Percent Effect” value is reported as 47.92%. For `COc1ccc(-n2ccc(C(=O)NCCN3CCCCC3C)n2)cc1` (configuration not stated), the “Percent Effect” value was -78.7%. For `CC(NCC1CCN(CCO)CC1)c1cccc(Cl)c1` (configuration not stated), the “Percent Effect” value was 84.07%. `Cc1nc(N2CCN(C(=O)NCc3cscn3)CC2)sc1C` was tested, and the “Percent Effect” value was -173%. For `CC1CCCN(Cc2ccc(CNC(=O)NCc3ccon3)cc2)C1` (configuration not stated), the “Percent Effect” value was -178.1%. With `CC(C)NC(=O)N1CCN(C(=O)c2ccco2)CC2(CC(=O)N(C)C2)C1` (configuration not stated) the “Percent Effect” value was -8.212%. `Cc1nc[nH]c1CN1CCN(C(=O)CN2CCCC2)[C@H]2CS(=O)(=O)C[C@H]21` was tested, and the “Percent Effect” value was -125.3%. In the case of `COc1ccc(C(=O)N2CCC(Nc3cccnn3)CC2)cn1`, the “Percent Effect” value is reported as -79.23%. `COc1cc(C(=O)N(Cc2ccco2)C2CC2)cc(OC)c1OC` was tested, and the “Percent Effect” value was -36.86%. In the case of `COc1ccc(F)cc1C(C)NC(=O)Cn1ccc(=O)n(C)c1=O` (configuration not stated), the “Percent Effect” value is reported as -164.7%. In the case of `Cc1noc(C)c1CN1C(=O)[C@H]2CC[C@@H]1CN(Cc1cccc(O)c1)C2`, the “Percent Effect” value is reported as -156.5%. `Cn1cc(CN2CCC3(CCCCN3S(C)(=O)=O)CC2)cn1` was tested, and the “Percent Effect” value was -156.9%. In the case of `COc1cc(CNCc2ccc(C(C)O)cc2)cc2c1OCO2` (configuration not stated), the “Percent Effect” value is reported as 7.669%. `CC(C)OCc1noc(C2CCCOC2)n1` (configuration not stated) was tested, and the “Percent Effect” value was -85.93%. With `NC(=O)C(NC(=O)COC1CCCC1)c1ccccc1` (configuration not stated) the “Percent Effect” value was -14.18%. `c1csc(CN(Cc2ccsc2)CC2CCCO2)n1` (configuration not stated) was tested, and the “Percent Effect” value was -152.6%. For `CCC(O)CN1CCN(C(=O)Cc2cc(Cl)ccc2OC)CC1` (configuration not stated), the “Percent Effect” value was -20.59%. With `CCOc1ccc(CNC(=O)N2CCCC(CO)C2)cc1F` (configuration not stated) the “Percent Effect” value was -13.27%. In the case of `COc1ccc(CNC(C)c2ccc(Cl)cc2)c(OC)c1OC` (configuration not stated), the “Percent Effect” value is reported as 80.38%. In the case of `CN1CCC(C(=O)N2CCCN(c3cccnn3)CC2)C1` (configuration not stated), the “Percent Effect” value is reported as -4.513%. With `COc1ccc(C(C)NCc2ccc(OC)c(OC)c2OC)cc1F.Cl` (configuration not stated) the “Percent Effect” value was 34.25%. For `c1ccc(OCCNCc2cccs2)nc1`, the “Percent Effect” value was -81.56%. In the case of `COc1cccc(CNc2cc(C)nc(-c3ccncc3)n2)c1O`, the “Percent Effect” value is reported as -16.17%. `CN1CCN(Cc2cccc(C#N)c2)Cc2cccnc21.O=C(O)C(F)(F)F.O=C(O)C(F)(F)F` was tested, and the “Percent Effect” value was -79.43%. `CCc1cc(N2CCC(NCCc3nc(C)c(C)s3)CC2)nc(C)n1` was tested, and the “Percent Effect” value was 38.37%. With `Cc1noc(Cl)c1CCC(=O)N1CCN(c2ccccc2)CC1` the “Percent Effect” value was 51.57%. For `COCCCN(C)c1nc(-c2ccncc2)nc2c1CCN(C(C)=O)C2`, the “Percent Effect” value was -86.15%. With `CN1CCN(C)C2(CCN(Cc3ccc(C4CCCCO4)o3)CC2)C1` (configuration not stated) the “Percent Effect” value was -149.2%. With `COCCn1cnnc1CCNc1cc(C)nc2ccnn12` the “Percent Effect” value was -117.5%. For `Cc1c(CN2CCCC(C(=O)Nc3ccccc3)C2)cc(C#N)n1C` (configuration not stated), the “Percent Effect” value was 39.8%. With `Cn1cc(C2CCCN2CCc2nc3ccccc3c(=O)[nH]2)cn1` (configuration not stated) the “Percent Effect” value was -41.09%. `O=S(=O)(NCC1CCOC1)N1CCc2ccccc2C1` (configuration not stated) was tested, and the “Percent Effect” value was -79.01%. In the case of `COc1ccc(CCN(C)C(=O)CN2C(=O)OC[C@@H]2C(C)C)cc1OC`, the “Percent Effect” value is reported as -25.4%. With `Cc1cc(CNC(=O)NCC(O)c2cccc(F)c2)no1` (configuration not stated) the “Percent Effect” value was -84.11%. `CN(C)CCOCC1CN(C(=O)c2ccsc2)Cc2ccnn2C1.O=C(O)C(F)(F)F.O=C(O)C(F)(F)F` (configuration not stated) was tested, and the “Percent Effect” value was -18.09%. With `Cc1noc(C)c1CN1CC[C@H](OCC2CC2)[C@@H](Cc2ccccc2)C1` the “Percent Effect” value was 60.12%. In the case of `O=C(CSC1CCc2ccccc2NC1=O)NCc1ccccc1` (configuration not stated), the “Percent Effect” value is reported as -28.24%. `O=C(CCN1CCCC1c1cccc2c1OCCO2)N1CCCCC1` (configuration not stated) was tested, and the “Percent Effect” value was 72.46%. For `COC(=O)CCC(=O)N1CCC2(CN(Cc3cccc(Cl)c3)C2)C1`, the “Percent Effect” value was -43.68%. `O=C(NCCCO)c1cc(-c2cc[nH]n2)n2ccccc12.O=C(O)C(F)(F)F` was tested, and the “Percent Effect” value was -31.15%. For `CC(C)C(CNCc1cccc2c1OCO2)N1CCOCC1` (configuration not stated), the “Percent Effect” value was 75.82%. `CC(C)n1nc(CN(C)C)c2c1CN(CC1CC1)CC2.O=C(O)C(F)(F)F.O=C(O)C(F)(F)F` was tested, and the “Percent Effect” value was -96.94%. `CC(C)[C@@H]1CN(S(=O)(=O)c2cccc(C(=O)O)c2)C[C@H]1N(C)C` was tested, and the “Percent Effect” value was -75.82%. For `Cc1cc(NS(=O)(=O)c2cccs2)ccc1-n1cccc1C(=O)O`, the “Percent Effect” value was -24.74%. With `O=C1N(Cc2cccc(F)c2F)CCCC1(O)CN1CCCOCC1` (configuration not stated) the “Percent Effect” value was 40.89%. For `Cc1ccc(CN2Cc3nccn3CC(CN(C)C)C2)s1.O=C(O)C(F)(F)F.O=C(O)C(F)(F)F` (configuration not stated), the “Percent Effect” value was -55.03%. With `CN(C)c1ncccc1NC(=O)C1CN(Cc2ccccc2)CCO1` (configuration not stated) the “Percent Effect” value was -7.192%. For `Cc1nn(C)c(N2CCOCC2)c1CNC(C)c1ccccn1` (configuration not stated), the “Percent Effect” value was -39.11%. `Cc1ccc(N2N=C(C(=O)O)S(=O)(=O)c3cccnc32)cc1` was tested, and the “Percent Effect” value was -91.48%. In the case of `c1cnn(CCNCc2cnc(N3CCOCC3)nc2)c1`, the “Percent Effect” value is reported as -160.5%. `CC(C)[C@H](N)C(=O)N1CCSc2ccccc2C1.Cl` was tested, and the “Percent Effect” value was 73.25%. For `Cc1cccc(NC(=O)c2sc(C)nc2C)n1`, the “Percent Effect” value was -70.67%. With `COCCCN1CC2(CCCN(c3ncc(Cl)cc3F)C2)CCC1=O` (configuration not stated) the “Percent Effect” value was -81.54%. For `COc1ccc(OC)c(CN2CCN(Cc3cscn3)CC2)c1`, the “Percent Effect” value was -31.14%. For `CC1CCN(C(=O)C(C)Oc2ccc3c(c2)OCO3)CC1` (configuration not stated), the “Percent Effect” value was -27.65%. With `Cc1n[nH]cc1C(=O)NCc1cccnc1N1CCc2ccccc2C1` the “Percent Effect” value was 75.05%. `Cc1noc(Cl)c1CCC(=O)N1CCc2sccc2C1` was tested, and the “Percent Effect” value was 53%. In the case of `COCCNCC1(O)CCCN(Cc2ccc(F)c(F)c2)C1=O` (configuration not stated), the “Percent Effect” value is reported as 23.01%. `NC(c1ccccc1)c1ccc(OC(F)F)cc1` (configuration not stated) was tested, and the “Percent Effect” value was 9.975%. `COCCO[C@H]1CCN(Cc2ccoc2)[C@H]1Cc1cccnc1` was tested, and the “Percent Effect” value was -10.51%. In the case of `CCN(CC)C1CCN(C(=O)NCc2c(C)noc2C)CC1`, the “Percent Effect” value is reported as -63.79%. `CN(C)C(=O)CN1CCOCC2(C1)CN(c1ncc(F)cn1)CCO2.O=C(O)C(F)(F)F` (configuration not stated) was tested, and the “Percent Effect” value was -15.1%. For `Cc1cc(=O)[nH]c(=O)n1COCc1ccccc1`, the “Percent Effect” value was -164.1%. With `COCCC1(CNC(=O)Nc2ccc(-n3nccn3)cc2)CCC1` the “Percent Effect” value was -17.2%.
